Where “and” joins values, the source holds several entries; their conditions need not be identical. Equal entries are not always repeated. Results filed as inconclusive are left out. More than one record can exist for a structure, and the calls need not agree. Calls of active or inactive are those of the source. The call rests on the fitted dose curve; in most records, active means well fitted curve in the direction sought with a large enough effect in the repeat runs; inconclusive means weak or mixed curves; inactive means no such curve, though single readings can be large; an effect the other way counts as inactive or inconclusive.
Columns and labels:
[1] = A CellTox Green Cytotoxicity Assay to monitor cytotoxicity in HEK293 cells - 40 hour (AID 1224871); further: nearly all actives have a fitted effect of over 45% in size; further: potency means the concentration at half of the fitted maximal effect
In short: (§1)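 Read-out: fluorescence of a cell-impermeant cyanine dye staining DNA of dead cells, proportional to cytotoxicity. HEK293, 600 cells/well with reagent, compound (23 nL DMSO) added after 5 h; reads at 0, 8, 16, 24, 32, 40 h.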

[2] = qHTS RealTime-Glo MT Cell Viability Assay in HEK293 cells - 16 hour (AID 1224872); further: nearly all actives have a fitted effect of over 50% in size; further: potency means the concentration at half of the fitted maximal effect
In short: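 HEK293 cells seeded with NanoLuc/prosubstrate reagent, rested 5 h at 37 C, then dosed and kept at 37 C up to 40 h. Nonlytic real-time luminescence from viable cells read at 0, 8, 16, 24, 32 and 40 h.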

[3] = qHTS RealTime-Glo MT Cell Viability Assay in HepG2 cells - 8 hour (AID 1224873); further: nearly all actives have a fitted effect of over 55% in size
In short: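 Real-time viability: cells seeded at 600 per well together with NanoLuc and cell-permeant prosubstrate, compounds added after 5 h incubation. Luminescence tracked at 0, 8, 16, 24, 32 and 40 h of exposure.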

[4] = A CellTox Green Cytotoxicity Assay to monitor cytotoxicity in HEK293 cells - 24 hour (AID 1224875); further: nearly all actives have a fitted effect of over 45% in size; further: potency means the concentration at half of the fitted maximal effect
In short: as §1

[5] = A CellTox Green Cytotoxicity Assay to monitor cytotoxicity in HepG2 cells - 16 hour (AID 1224876); further: nearly all actives have a fitted effect of over 45% in size; further: potency means the concentration at half of the fitted maximal effect
In short: (§2)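 HepG2, 600 cells/well premixed w/ CellTox Green; 5 h settle, 37 C/5% CO2; pintool cpd add (DMSO); 37 C, 40 h; fluorescence read at 0, 8, 16, 24, 32, 40 h.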

[6] = qHTS RealTime-Glo MT Cell Viability Assay in HepG2 cells - 32 hour (AID 1224877); further: nearly all actives have a fitted effect of over 55% in size; further: potency means the concentration at half of the fitted maximal effect
In short: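 HepG2 cells (600/well) were dispensed with RealTime-Glo reagents, incubated 5 h at 37 °C, then treated with compounds in DMSO for up to 40 h. Nonlytic NanoLuc luminescence reflecting viable cells was read at each stated time point.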

[7] = A CellTox Green Cytotoxicity Assay to monitor cytotoxicity in HepG2 cells - 24 hour (AID 1224878); further: nearly all actives have a fitted effect of over 45% in size; further: potency means the concentration at half of the fitted maximal effect
In short: as §2

[8] = A CellTox Green Cytotoxicity Assay to monitor cytotoxicity in HepG2 cells - 40 hour (AID 1224879); further: nearly all actives have a fitted effect of over 40% in size; further: potency means the concentration at half of the fitted maximal effect
In short: as §2

[9] = qHTS RealTime-Glo MT Cell Viability Assay in HEK293 cells - 0 hour (AID 1224880)
In short: (§3)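 Luminescence readout at each listed time point; HEK293, 600 cells/well, RealTime-Glo MT reagent added with cells; compounds pinned (23 nL in DMSO) after 5 h at 37 C; continuous culture at 37 C.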

[10] = qHTS RealTime-Glo MT Cell Viability Assay in HEK293 cells - 40 hour (AID 1224874); details: RealTime-Glo luminescence; max response: stronger effect = lower value; further: nearly all actives have a fitted effect of over 50% in size; further: potency means the concentration at half of the fitted maximal effect
In short: as §3
On the % scale 0 is the no-effect control and ±100 the full control effect.

OCC(CO)n1cnc(-c2ccc(F)cc2)c1-c1ccnc(Oc2ccccc2)n1
inactive: Potency [1] | Potency [2] | Potency [3] | Potency [4] | Potency [5] | Potency [6] | Potency [7] | Potency [8] | Potency [9]

C1=CCC2CC=CC2C1 (configuration not stated)
inactive: Potency [1] | Potency [2] | Potency [3] | Potency [4] | Potency [5] | Potency [6] | Potency [7] | Potency [8] | Potency [9]

Oc1cccc2[nH]ccc12
inactive: Potency [1] | Potency [2] | Potency [3] | Potency [4] | Potency [5] | Potency [7] | Potency [8] | Potency [9]

CSSc1ccoc1C
inactive: Potency [1] | Potency [2] | Potency [3] | Potency [4] | Potency [5] | Potency [6] | Potency [7] | Potency [8] | Potency [9]

O=c1[nH][nH]c(=O)c2cc([N+](=O)[O-])ccc12
inactive: Potency [1] | Potency [2] | Potency [3] | Potency [4] | Potency [5] | Potency [6] | Potency [7] | Potency [8] | Potency [9]

Nc1nc2ccc(OC(F)(F)F)cc2s1
inactive: Potency [1] | Potency [2] | Potency [3] | Potency [4] | Potency [5] | Potency [6] | Potency [7] | Potency [9]

Nc1ccc(N=Nc2ccc(N)cc2)cc1
inactive: Potency [1] | Potency [2] | Potency [3] | Potency [4] | Potency [5] | Potency [7] | Potency [8] | Potency [9]

CCO[Si](C)(CCCOCC1CO1)OCC (configuration not stated)
inactive: Potency [1] | Potency [2] | Potency [3] | Potency [4] | Potency [5] | Potency [6] | Potency [7] | Potency [8] | Potency [9]

COC(=O)c1sccc1S(N)(=O)=O
inactive: Potency [1] | Potency [2] | Potency [3] | Potency [4] | Potency [5] | Potency [6] | Potency [7] | Potency [9]

CC(C)Cc1ccc(CC(=O)O)cc1
inactive: Potency [2] | Potency [3] | Potency [6] | Potency [9]
active: Potency [1] 15.1 µM | Potency [4] 10.7 µM | Potency [5] 19 µM | Potency [7] 19 µM | Potency [8] 21.3 µM

CSCC[C@H](NC(=O)[C@H](Cc1c[nH]c2ccccc12)NC(=O)CCNC(=O)OC(C)(C)C)C(=O)N[C@@H](CC(=O)O)C(=O)N[C@@H](Cc1ccccc1)C(N)=O
inactive: Potency [1] | Potency [2] | Potency [3] | Potency [4] | Potency [5] | Potency [6] | Potency [7] | Potency [8] | Potency [9]

COc1ccc(/C=C/C(=O)c2ccc(OC)cc2OC)cc1
inactive: Potency [1] | Potency [2] | Potency [3] | Potency [4] | Potency [5] | Potency [6] | Potency [9]

CCC(CO)(CO)CO
inactive: Potency [1] | Potency [2] | Potency [3] | Potency [4] | Potency [5] | Potency [6] | Potency [7] | Potency [8] | Potency [9]

C=C(C)C(=O)OCCC(F)(F)C(F)(F)C(F)(F)C(F)(F)C(F)(F)C(F)(F)F
inactive: Potency [1] | Potency [2] | Potency [3] | Potency [4] | Potency [5] | Potency [6] | Potency [7] | Potency [8] | Potency [9]

COC1CCC=CO1 (configuration not stated)
inactive: Potency [1] | Potency [2] | Potency [3] | Potency [4] | Potency [5] | Potency [6] | Potency [7] | Potency [8] | Potency [9]

CC(CCc1ccc(O)cc1)NCCc1ccc(O)c(O)c1 (configuration not stated)
inactive: Potency [1] | Potency [2] | Potency [3] | Potency [4] | Potency [5] | Potency [6] | Potency [7] | Potency [8] | Potency [9]

COc1ccc2nc(S(=O)Cc3ncc(C)c(OC)c3C)[nH]c2c1 (configuration not stated)
inactive: Potency [3] | Potency [4] | Potency [5] | Potency [6] | Potency [7] | Potency [8] | Potency [9]
21.6 µM (active) and inactive: Potency [2]
inactive and 1.7 nM (active): Potency [1]

O=[N+]([O-])c1ccc2ncccc2c1
inactive: Potency [1] | Potency [2] | Potency [3] | Potency [4] | Potency [5] | Potency [6] | Potency [7] | Potency [8] | Potency [9]

Cc1oc(=O)oc1COC(=O)[C@@H]1N2C(=O)[C@@H](NC(=O)[C@H](N)c3ccccc3)[C@H]2SC1(C)C
inactive: Potency [1] | Potency [2] | Potency [3] | Potency [4] | Potency [5] | Potency [6] | Potency [7] | Potency [8] | Potency [9]

CCCC(=O)OC(=O)CCC
inactive: Potency [1] | Potency [2] | Potency [3] | Potency [4] | Potency [5] | Potency [6] | Potency [7] | Potency [8] | Potency [9]

CC[C@H]1OC(=O)[C@H](C)[C@@H](O[C@H]2C[C@@](C)(OC)[C@@H](O)[C@H](C)O2)[C@H](C)[C@@H](O[C@@H]2O[C@H](C)C[C@H](N(C)C)[C@H]2O)[C@](C)(O)C[C@@H](C)CN(C)[C@H](C)[C@@H](O)[C@]1(C)O
inactive: Potency [1] | Potency [2] | Potency [3] | Potency [4] | Potency [5] | Potency [6] | Potency [7] | Potency [8] | Potency [9]

CC[C@H]1OC(=O)[C@H](C)[C@@H](O[C@H]2C[C@@](C)(OC)[C@@H](O)[C@H](C)O2)[C@H](C)[C@@H](O[C@@H]2O[C@H](C)C[C@H](N(C)C)[C@H]2O)[C@](C)(O)C[C@@H](C)/C(=N\OCOCCOC)[C@H](C)[C@@H](O)[C@]1(C)O
inactive: Potency [1] | Potency [2] | Potency [3] | Potency [4] | Potency [5] | Potency [6] | Potency [7] | Potency [8] | Potency [9]

Cc1ccc(Nc2c(F)cccc2Cl)c(CC(=O)O)c1
inactive: Potency [1] | Potency [2] | Potency [3] | Potency [4] | Potency [5] | Potency [6] | Potency [7] | Potency [8] | Potency [9]

CC1CCCO1 (configuration not stated)
inactive: Potency [1] | Potency [2] | Potency [3] | Potency [4] | Potency [5] | Potency [6] | Potency [7] | Potency [8] | Potency [9]

CCN(CC)c1cccc(O)c1
inactive: Potency [1] | Potency [2] | Potency [3] | Potency [4] | Potency [5] | Potency [6] | Potency [7] | Potency [8] | Potency [9]

Cc1ccccc1S(N)(=O)=O
inactive: Potency [1] | Potency [2] | Potency [3] | Potency [4] | Potency [5] | Potency [6] | Potency [7] | Potency [8] | Potency [9]

O=C(/C=C/c1ccc([N+](=O)[O-])cc1)c1ccccc1
active: Potency [1] 17.4 µM | Potency [2] 24.6 µM | Potency [5] 21.9 µM | Potency [7] 21.9 µM | Potency [8] 21.9 µM
inactive: Potency [3] | Potency [9]

CN(C)CC/C=C1\c2ccccc2Sc2ccc(Cl)cc21
active: Potency [1] 23.9 µM | Potency [10] 23.9 µM | Potency [4] 26.8 µM | Potency [5] 21.3 µM | Potency [6] 23.9 µM | Potency [7] 21.3 µM | Potency [8] 21.3 µM

CCCCC(CC)COS(=O)(=O)O (configuration not stated)
inactive: Potency [2] | Potency [3] | max response [10] -1.73% | Potency [5] | Potency [6] | Potency [7] | Potency [8] | Potency [9]

Cc1ccc2nc(N)[nH]c(=O)c2c1Sc1ccncc1
inactive: Potency [1] | Potency [2] | Potency [4] | Potency [5] | Potency [7] | Potency [8] | Potency [9]

Source: PubChem BioAssay (Tox21)
